12-LOX inh: inhibitors of human 12S-lipoxygenase ALOX12. P18054. purified 12hLO, xylenol orange hydroperoxide absorbance. Potency, µM (series often up to 108 µM), inactives show top-dose activity change, negative = inhibition, actives largely listed as inhibitors. 580,000 compounds, 1.1% hits. AID 1671190
Target sequence (P18054 whole entry, looked up): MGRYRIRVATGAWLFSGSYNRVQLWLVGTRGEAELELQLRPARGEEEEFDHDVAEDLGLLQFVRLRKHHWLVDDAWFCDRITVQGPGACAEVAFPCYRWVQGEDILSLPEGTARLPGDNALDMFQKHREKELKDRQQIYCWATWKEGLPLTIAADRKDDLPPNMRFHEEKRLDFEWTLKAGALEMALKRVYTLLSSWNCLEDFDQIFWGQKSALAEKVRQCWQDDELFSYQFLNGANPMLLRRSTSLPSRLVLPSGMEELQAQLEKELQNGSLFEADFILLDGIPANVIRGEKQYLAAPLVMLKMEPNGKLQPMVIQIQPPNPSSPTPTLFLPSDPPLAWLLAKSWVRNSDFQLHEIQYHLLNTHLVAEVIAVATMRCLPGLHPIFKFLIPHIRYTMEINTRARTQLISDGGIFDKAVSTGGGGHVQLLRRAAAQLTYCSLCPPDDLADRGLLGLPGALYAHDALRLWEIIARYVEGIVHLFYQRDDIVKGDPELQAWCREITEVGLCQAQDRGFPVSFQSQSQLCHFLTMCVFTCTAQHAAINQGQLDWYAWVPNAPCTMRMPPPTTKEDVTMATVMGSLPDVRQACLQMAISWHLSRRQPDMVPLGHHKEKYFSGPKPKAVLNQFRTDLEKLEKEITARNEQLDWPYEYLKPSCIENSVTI
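Purified human 12hLO (150 nM final) in 25 mM Hepes, 0.01% Triton X-100, pH 7.0 was preincubated 15 min at room temperature with compound. Then 40 uM arachidonic acid was added, 30 min. Hydroperoxide was read by Fe-XO absorbance ratio 573/405 nm.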
DT40 TDP1 no CPT: qHTS for Inhibitors of human tyrosyl-DNA phosphodiesterase 1 (TDP1): qHTS in cells in absence of CPT. DT40 Tdp1-/- hTDP1 cells, no CPT, ATP luminescence, 48 h. Potency, µM (doses to about 46.2 µM), inactives show at the highest dose activity change, negative = growth inhibition, usual class: inhibitors. 420,000 compounds, 15% hits. AID 686978, 2013; also: nearly all actives have a fitted effect of over 55% in size
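Growth kinetics read by CellTiter-Glo luminescence after ≥48 hr at 37 °C. Cells: DT40 Tdp1-/- stably carrying human TDP1, 400 per well, compound exposure in the absence of CPT (DMSO vehicle).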
TDP1 cell CPT: DT40-hTDP1 cell growth loss with CPT. chicken DT40 Tdp1-/-;hTDP1 cells + 20 nM CPT, ATP luminescence, 48 h. Potency, µM (top dose mostly 46.2 µM), for the others: at the top dose activity change, negative = growth inhibition, actives largely listed as inhibitors. 420,000 compounds, 12% hits. AID 686979; also: nearly all actives have a fitted effect of over 55% in size
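Chicken DT40 Tdp1-/- cells complemented with human TDP1, 400 cells/well, exposed to compounds plus 20 nM camptothecin for at least 48 h at 37 C; viability read as ATP content by CellTiter-Glo luminescence.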
RORgamma inh: ROR gamma (mouse) transcription inhibition; P51450; Drosophila S2 Gal4-RORgamma UAS-luciferase reporter, 20 h; Potency, µM (series often up to 53.6 µM), for inactives: at the top dose activity change, negative = inhibition, hits mostly inhibitors; 310,000 compounds, 5.4% hits; AID 2551; also: nearly all actives have a fitted effect of over 60% in size
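Schneider cells (Drosophila), stable Gal4 DBD–ROR gamma + UAS-luc; 1 hr cmpd preincubation; Cu2+ induction 700 uM final; 20 hr ambient; luminescence.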
Gal4-VP16 FLuc: counter-screen for ROR gamma inhibitors: Gal4-VP16 reporter. Drosophila S2 Gal4-VP16 UAS-luciferase, luminescence, 20 h. Potency, µM (series often up to 53.6 µM), without a hit: at the highest dose activity, negative = inhibition, usual class: inhibitors. 310,000 compounds, 3.5% hits;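 also: Gal4-VP16 expression switched on by copper sulfate through the metallothionein promoter; nearly all actives have a fitted effect of over 50% in size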
ELG1 repair inh: ELG1-dependent DNA repair inhibition; HEK293T ELG1-luciferase reporter, luminescence, 16 h; DNA damage induced by 5-fluorouridine; Potency, µM (series often up to 46.1 µM), without a hit: at the top dose activity change, negative = inhibition, hits mostly inhibitors; 330,000 compounds, 2.3% hits; also: nearly all actives have a fitted effect of over 55% in size
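DMSO vehicle served as the neutral condition. Each well held 2,000 cells given 5-fluorouridine plus compound; after 16 hr at 37 °C/5% CO2, ONE-Glo was added and luciferase measured 30 min later.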
Starred values were filed as active, the others as inactive; ? = inconclusive; · = no result given; [ ] = another dose, or the depositor's remark. In the library only some 15% were active in any assay of this set; here they are far more common. Calls follow the shape of the dose curve; as a rule, active = well fitted curve in the direction sought with a large enough effect; inconclusive = small, poorly fitted or top-dose-only effect, or another doubt; inactive = no such curve, though single readings can be large; an effect the other way counts as inactive or inconclusive. % is scaled to controls: 0 for no effect and ±100 for the full control effect; potency is read from the fitted curve at half-maximal effect.

SMILES	12-LOX inh	DT40 TDP1 no CPT	TDP1 cell CPT	RORgamma inh	Gal4-VP16 FLuc	ELG1 repair inh
C[C@H](CO)N1C[C@H](C)[C@@H](CN(C)C(=O)Nc2ccc(C(F)(F)F)cc2)Oc2c(NC(=O)C3CCCCC3)cccc2C1=O	7%	?	?	·	·	?
N#Cc1ccccc1CSc1ncc(C(F)(F)F)cc1Cl	7%	·	·	·	·	·
O=C(C1CCCCC1)N1C[C@H](n2cc(-c3ccc(F)cc3)nn2)[C@@H](O)C[C@@H]1c1ccc(Cl)cc1	-41%	16µM*	?	·	·	·
CCc1ccc(NCc2cc(=O)n3[nH]c(-c4ccccc4)nc3n2)cc1	8.9µM*	·	·	·	·	·
CCOCCCNC(=S)NNC(=O)CCn1nc(C)c(Br)c1C	19%	-12%	2%	1.4µM*	3.2µM*	-2%
COC(=O)C1=C(C)N(Cc2ccccc2C(F)(F)F)C(=NCc2ccc3c(c2)OCO3)NC1c1cccc(C(F)(F)F)c1 (stereo not given)	-14%	·	·	·	·	·
COc1ccc(/C=C/C(=O)Nc2cccc(S(=O)(=O)N3CCCC3)c2)cc1OC	-6%	21µM*	?	?	0%	?
COC(=O)C1=C(C)NC(C)=C([N+](=O)[O-])[C@H]1c1ccccc1C(F)(F)F	0%	11µM*	?	9%	1%	·
CCCC(CNC(C)=O)(C1=CCCCC1)c1ccccc1 (stereo not given)	8%	13µM*	18µM*	·	·	·
CCC(C(=O)Nc1cc(C)nn1-c1nc(C)cc(C)n1)c1ccccc1 (stereo not given)	0%[57.4 µM]	18µM*	26µM*	-17%	-18%	-25%
O=C(CCl)c1ccc(Cc2ncc(C(F)(F)F)cc2Cl)s1	?	5.2µM*	3.3µM*	-11%	-13%	1%
COc1ccccc1N(C)S(=O)(=O)c1ccc(C(=O)NCc2ccc3c(c2)OCO3)cc1	10%	23µM*	-14%	-7%	5%	?
Fc1ccccc1OCCn1c(=S)[nH]c2ccccc21	?	-15%	12%	5.6µM*	4.5µM*	14%
COC(=O)C1=C(C)N=c2s/c(=C3\C(=O)Nc4ccccc43)c(=O)n2C1c1ccccc1 (stereo not given)	·	·	·	-19%	-16%	?
O=C1NCC(=O)N2CCN(C3CCN(Cc4ccco4)CC3)CC12 (stereo not given)	63%	·	·	·	·	·
CCOc1ccccc1CNC(=O)CCc1c(C)nn(-c2ccc(N3CCOCC3)nn2)c1C	-23%	?	?	·	·	·
CS(=O)(=O)N1C[C@@H](C(=O)Nc2ccc(N3CCOCC3)cc2)[C@H](c2ccncc2)C1	7%	·	·	·	·	·
Cc1ccccc1N1C(=O)C2C3CC(=O)C(c4ccccc43)C2C1=O (stereo not given)	-1%	-26%	-14%	0%	-8%	15%
COc1cccc(-c2noc(CC3CCN(C(=O)c4ccc(N(C)C)cc4)CC3)n2)c1	46%	·	·	·	·	·
Cc1c(C(=O)N2CCc3ccccc3C2)sc2nc(-c3ccccc3)cn12	-9%	21µM*	?	27%[0.365 µM]	·	21µM*
O=C(NCC(c1ccc(F)cc1)N1CCOCC1)c1ccc(-c2ccccc2)cc1 (stereo not given)	49%	?	16µM*	·	·	?
COc1cccc(/C(C)=N/Nc2ccc(S(=O)(=O)N3CCCCC3)cn2)c1	14%	2.9µM*	?	·	·	-26%
COc1ccc(-c2nnc(SCC(=O)c3ccc[nH]3)o2)cc1	23%	-22%	-18%	?	?	?
O=c1c(C=NCCN2CCNCC2)c(-c2ccccc2)[nH]n1-c1ccc([N+](=O)[O-])cc1	·	·	·	-15%	25%	?
O=C1[C@@H](Oc2ccccc2)[C@@H](c2cnc3ccccc3c2)N1c1ccccc1	15%	15µM*	21µM*	·	·	16µM*
SMILES	12-LOX inh	DT40 TDP1 no CPT	TDP1 cell CPT	RORgamma inh	Gal4-VP16 FLuc	ELG1 repair inh
CCCn1c(=O)n(CCC(=O)N(C)CC(=O)Nc2cccc(F)c2)c2ccccc21	10%	·	·	·	·	·
COC(=O)C1=C(C)NC(=O)/C1=C\c1cc(C)n(-c2ccccc2)c1C	?	?	?	5%	22%	8%
c1cnn2c(-c3ccc4c(c3)CCO4)cnc2c1	-11%	9.2µM*	10µM*	·	·	·
COCc1ccc(CN2CCOc3c(cc(-c4cc(C)c5cccc(OC)c5n4)cc3OC)C2)o1	12%	21µM*	-5%[9.04 µM]	·	·	·
CCc1ccc2oc(C(=O)Nc3cccnc3)c(C)c2c1	·	23µM*	16µM*	·	·	?
Nc1nc(Sc2ccc([N+](=O)[O-])c3nonc23)c2[nH]cnc2n1	32µM*	3.3µM*	1.8µM*	·	·	·
Cc1cc(C(=O)COc2cccnc2[N+](=O)[O-])c(C)n1Cc1cccs1	?	?	?	9%	-3%	6%
CC(=O)N1CC(C)Sc2ccc(S(=O)(=O)NCCc3ccc(C)cc3)cc21 (stereo not given)	0%	7.3µM*	18µM*	-12%	?	?
Fc1ccc(-c2n[nH]c(=S)n2CC2CCCO2)cc1 (stereo not given)	?	-2%	-6%	11µM*	?	9%
Cc1ccc(C(=O)N2CCN(c3ccc([N+](=O)[O-])cc3)CC2)o1	-1%	?	?	-8%	2%	-8%
O=C(C[C@H]1C[C@H](C(=O)N2CCOCC2)[C@@]2(CCC3CCCC3)c3[nH]c4ccc(Cl)cc4c3CCN2C1=O)NCCN1CCOCC1	-8%	?	?	·	·	5%
O=Cc1ccccc1-c1cc(F)cc(F)c1	17%[12.5 µM]	·	·	·	·	·
C=CCN(C)CCCCCCOc1ccc(C(=O)c2ccc(Br)cc2)c(F)c1	·	5µM*	5µM*	-17%	?	·
COc1ccc(CCC(C)NCCc2ccc(Cl)cc2Cl)cc1 (stereo not given)	?	23µM*	?	-30%	-11%	0%
NCc1oc(-c2ccccc2)cc1C(=O)O	10µM*	13%	0%	0%	-2%	?
CCC(=O)c1cn(CC(=O)Nc2ccccc2)c2ccccc12	32%	-7%	-27%	43%	-8%	3%
COCCNc1nnc(SCC(=O)Nc2sc3c(c2C(=O)c2ccccc2)CCCC3)s1	-17%	?	21µM*	16µM*	?	?
N#Cc1ccc(O[C@@H]2CCOC[C@H]2NC(=O)C2(N3CCCC3)CCCC2)cc1	45%	·	·	·	·	·
O=C(Nc1ccc2c(c1)OCO2)C1CCCCN1S(=O)(=O)c1ccccc1 (stereo not given)	0%	?	?	-4%	15%	9%
COc1cc(C(=O)Nc2ccc3c(c2)nc2n3CCN(C(C)C)C2)cc(OC)c1OC	-26%	·	·	·	·	·
COc1cccc(C(=O)N2CCC3(CC2)NC(=O)N(c2ccc(F)cc2)N3)c1OC	4µM*	·	·	·	·	·
CCN(CC(=O)Nc1c(F)cccc1F)C(=O)c1cccc(S(=O)(=O)N2CCN(c3ccccc3)CC2)c1	474%	?	?	?	-5%	?
O=C(NCCN1CCC(n2c(=O)[nH]c3ccccc32)CC1)c1ccc(C(F)(F)F)cc1C(F)(F)F	-63%	4.6µM*	5.8µM*	·	·	·

Bioassay records from PubChem BioAssay.
